# From ChEMBL document CHEMBL4513216, “Probing the Open Global Health Chemical Diversity Library for Multistage-Active Starting Points for Next-Generation Antimalarials” (ACS Infect Dis, 2020)
# In all, about 69,000 compounds went through this assay and about 8,600 (12%) showed an effect of 50% or more. The full list was thinned out, with strong results kept by preference.
# Test system: Plasmodium berghei
# Experiment: Screen against P. berghei liver stage (PbLuc), transformed with Luciferase, at 10uM
# Assay type: functional, HepG2
# Conditions: tested at 10 uM
row,SMILES,INHIBITION [%]
1,O=C(NC1CCC1)[C@@H]1CCO[C@@H]2CCN(C3CCCC3)C[C@@H]21,53.4
2,COCCN1C[C@@H]2CN(Cc3ccoc3)CCC[C@]2(C(=O)O)C1,-9.02
3,CC1CCCN(C(=O)c2ccn(COc3ccccc3)n2)C1 (stereo unspecified),27.5
4,O=C(NC1CCN(c2cccc(OC(F)(F)F)c2)C1=O)C1CCC1 (stereo unspecified),34.6
5,Brc1ccccc1-c1nnc(CNCCn2cccn2)o1,29.7
6,CC(=O)N(C)Cc1cncc(C2CCCN2C2CCOCC2)n1 (stereo unspecified),15.925
7,COc1cccc(CC(=O)N2CCc3nc(C(N)=O)sc3CC2)c1,-16.9
8,CC(C)c1n[nH]c(C(=O)Nc2ccccn2)c1Br,67.4
9,Cc1ccc(CN2C[C@@H]3COC[C@@H](CC(=O)N4CCOCC4)[C@@H]3C2)s1,-3.52
10,NC(=O)C1CN(C(=O)c2ccc(F)cc2)CCN1CCc1ccccc1 (stereo unspecified),22
11,CN(Cc1ccc(N2CCCCC2)cc1)Cc1noc(C(C)(C)C)n1,78.5
12,CN(C)c1ccnc(C2CCCN2)n1 (stereo unspecified),10.45
13,CS(=O)(=O)c1ccc(Cl)c(NC(=O)NCCC2=CCCCC2)c1,0.818
14,Cc1cncc(CN2C[C@@H](O)[C@H](Oc3ccccc3)C2)c1,51.5
15,c1ccc(OCc2nnc3n2CCN(CC2CCOCC2)C3)nc1,43.2
16,CCS(=O)(=O)NCC(=O)Nc1cc(CC(C)(C)C)n[nH]1,-10.7
17,CSc1ncccc1C(=O)N1C[C@@H]2CC[C@H]1CN(C(C)=O)C2,-31.1
18,CN(c1ccncn1)C1CC2(CCN(C(=O)c3cncs3)C2)C1 (stereo unspecified),32.3
19,CN(Cc1ccccn1)C(=O)C(c1ccccc1)N1CCSCC1 (stereo unspecified),33.7

row,SMILES,INHIBITION [%]
1,OC(CNC1CCOCC1)c1cccc(OCc2ccccc2)c1 (stereo unspecified),46.1
2,C[C@@H]1CN(c2nc3c(cc2C(N)=O)CCC3)CC[C@@]1(O)C1CCC1,-2.93
3,CC1=CC(C)(C)N(CN2C(=O)c3ccccc3C2=O)c2ccccc21,44.6
4,O=C(c1ccccn1)N1CC[C@@H](N2CCOCC2)[C@@H]1Cc1ccccc1,39.2
5,COc1ccc(-c2ccncc2)cc1CNC1CCCC1,51.7
6,O=C1CC(c2cccnc2)c2c(c(C(=O)O)cn2-c2cccc(F)c2)N1 (stereo unspecified),-18.3
7,CN(C)Cc1noc2c1CN(Cc1ccc[nH]1)CC2,73.2
8,Cc1ncsc1CCC(=O)N1CCCC1c1cccnc1 (stereo unspecified),-2.79
9,CN(C)Cc1noc2c1CN(Cc1ccsc1)CC2,15.7
10,C[C@@H]1CN(C2(C(=O)N3CCCCCC3)Cc3ccccc3C2)C[C@H](C)O1,-0.182
11,CCN(Cc1nc2c(cnn2C)c(=O)[nH]1)c1cccc(C)c1,11.2
12,Cc1cncc(C(=O)N2CCCC(O)(CO)C2)c1 (stereo unspecified),15.1
13,Cc1cccc(NC(=O)c2cncc(C3CCNCC3)n2)n1,15.5
14,CN(C)c1ncccc1CNC(=O)N1CCCC1c1ccsc1 (stereo unspecified),-0.847
15,CNC(=O)Cc1ccc(NC(=O)NC(C)C(C)C)cc1 (stereo unspecified),-9.48
16,COc1ncccc1NC(=O)NC1CCCN(c2ncccn2)C1 (stereo unspecified),-19.9
17,CCNC(c1ccc(Br)cc1)c1cccnc1 (stereo unspecified),3.15
18,O=C1NC2(CCc3ccccc31)CCN(C(=O)c1cccnc1)C2 (stereo unspecified),12.085
19,CCOc1cc(F)ccc1NC(=O)NCC(c1cnn(C)c1)N(C)C (stereo unspecified),44.9

row,SMILES,INHIBITION [%]
1,CC(C)[C@@H]1CN(Cc2cnc(C3CCCCC3)nc2)C[C@H]1C(=O)O,13.5
2,CCC(O)CN1CCN(C(=O)c2ccc(N(C)C)nn2)CC1 (stereo unspecified),-26.6
3,CC(C)CN1CCNC(=O)C12CCN(C(=O)c1ccccn1)CC2,50.7
4,O=C([C@H]1C[C@@H]2CCN(c3cccc(F)c3)C[C@H]2O1)N1CCCCO1,23.3
5,CSc1ccsc1C(=O)NS(=O)(=O)c1cccc(C#N)c1,16.9
6,CC(C)(C)c1ccc(-n2ncc3c2CCCC3N)cc1 (stereo unspecified),22.6
7,OC12CCC(CC1)N(Cc1ccc(F)cc1)C2CN1CCOCC1 (stereo unspecified),9.36
8,Cc1noc(-c2ccnc(N3CCN(C4CCOCC4)CC3)c2)n1,10.7
9,O=C1CCCN1CC1CN(CC2CCOCC2)Cc2nccn2C1 (stereo unspecified),57.4
10,CCS(=O)(=O)N1CCc2c(CN3CCOCC3)cncc2C1,92.1
11,CC(C)(C)c1nc(CN2CCCC(c3noc(C4CC4)n3)C2)no1 (stereo unspecified),-41.1
12,CCc1nnc2n1CCN(C(=O)CN(CC)CC)C2,49.8
13,CS(=O)(=O)N[C@@H]1CCO[C@]2(CCN(CC3CCOCC3)C2)C1,-33.9
14,CN(C)CCn1c(=O)oc2ccc(NC(=O)CSc3ccccc3)cc21,24.3
15,Cc1nc(CN2C[C@@H]3CCCO[C@@H]3[C@H](NC(=O)CC3CC3)C2)cs1,47.9
16,CC(=O)NC1CCN(c2cnc(C3CCNCC3)cn2)CC1,18.3
17,Cc1ccc2nc(CNCCCN3CCCC3)cc(O)c2c1,41.5
18,O=C(Nc1cccc(CN2CCOC2=O)c1)N1CCCC1,53.8
